# Hits are enriched below; roughly 3.2% of the tested compounds scored in any of these assays.
# CDK5 p35 inh: inhibitors of human CDK5/p35 kinase; AID 488839; inhibition, % at 10 µM; Q00535+Q15078; 330,000 tested, 0.01% active; Recombinant CDK5/p35, ADP-Glo luminescence, 60 min;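 active = highest replicate inhibition of at least 50% and at least 75% of replicates reaching 50%; inconclusive = only one of the two criteria met; inactive = both criteria failed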;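 also: plate controls were DMSO neutral control for no effect and GW8510 at 10 µM for full effect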
# Rtt109 HAT inh: C. albicans Rtt109 histone acetyltransferase inhibition. purified Rtt109/Vps75, ThioGlo CoA-SH fluorescence, 4 h. AID 540336. Q5AAJ8. inhibition, % at 34.9 µM. 330,000 tested, 0.16% active;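 active = inhibition of at least 50% in every replicate; inconclusive = best replicate reaches 50% inhibition but some replicates fall short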
# SMARCA2 activ: increases SMARCA2 function in MMTV reporter cells. 370,000 tested, 1% active. MG213 cells, MMTV-luciferase reporter, dexamethasone, overnight. AID 652017. activation, % at 9.1 µM; in the data active = activation above about 7.8%;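 also: 0% = vehicle wells and 100% = reference activator wells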
# Dyrk1A ADPGlo: blocks rat Dyrk1A kinase activity | ADP-Glo luminescence, NFATc1 peptide | inhibition, % at 12.5 µM | 310,000 tested, 0.43% active | AID 504441; in the data active = inhibition above about 50%;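 also: plate controls were vehicle with enzyme for no effect and no enzyme for full effect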
# dFosB act-1: mouse delta FosB homodimer activation; P13346; AID 493131; purified delta FosB, TAMRA-CDK5 oligo fluorescence polarization; percent of positive-control signal above neutral wells; activation, % at 25 µM; 340,000 tested, 0.99% active;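 active = mean activation above about 17%, with every replicate also reaching it, limit read from the data, passing the limit was not always enough; inconclusive = only one of the two conditions met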
# Target sequence (P13346 whole entry, looked up): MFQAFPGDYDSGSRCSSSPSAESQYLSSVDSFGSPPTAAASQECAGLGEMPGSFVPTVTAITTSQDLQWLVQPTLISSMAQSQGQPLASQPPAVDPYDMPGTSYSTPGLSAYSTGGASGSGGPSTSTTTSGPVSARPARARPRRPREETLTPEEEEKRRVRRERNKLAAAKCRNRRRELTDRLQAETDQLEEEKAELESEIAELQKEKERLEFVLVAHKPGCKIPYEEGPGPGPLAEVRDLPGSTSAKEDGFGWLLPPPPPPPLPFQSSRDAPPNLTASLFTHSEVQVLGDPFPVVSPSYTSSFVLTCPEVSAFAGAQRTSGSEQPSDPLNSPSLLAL
# esBAF inh: inhibitors of esBAF chromatin remodeling in mouse ES cells; reporter increase, % at 12.5 µM; Bmi1-luciferase knock-in reporter, 24 h; 100% = twice the neutral-well signal; 350,000 tested, 2% active; in the data active = activation above about 40%; inconclusive = no clear call, values can overlap the other calls;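 also: 0% = median of the plate's neutral control wells and 100% = double that signal; a rise in the Bmi1 reporter signal indicates esBAF inhibition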
# dFosB act-2: activators of mouse delta FosB homodimer DNA binding; activation, % at 24.9 µM; shares compounds with dFosB act-1; purified delta FosB, TAMRA-CDK5 oligo fluorescence polarization; normalised: neutral wells 0, positive control 100; 2,400 tested, under 10 active;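 active = highest replicate activation at or above 34% and every replicate reaching that threshold; inconclusive = meets only one of the two criteria; inactive = meets neither criterion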;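 also: higher polarization means more probe DNA bound by delta FosB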
# Starred values were filed as active, the others as inactive; u = inconclusive; x = no result shown.
SMILES,CDK5 p35 inh,Rtt109 HAT inh,SMARCA2 activ,Dyrk1A ADPGlo,dFosB act-1,esBAF inh,dFosB act-2
CC(C)NC(=O)N(C)C[C@H]1Oc2cc(C#Cc3ccccn3)ccc2S(=O)(=O)N([C@H](C)CO)C[C@H]1C,x,x,x,x,x,-11,x
O=C(NC[C@H]1[C@H](c2ccccc2)[C@H](CO)N1CC1CCCC1)c1ccncc1,x,x,x,x,x,-4,x
Cc1cc(C)c(NC(=O)Cn2c(=O)n(Cc3ccco3)c(=O)c3ccccc32)c(C)c1,1,10,0,5,64*,-14,6
CCOc1ccc2nc(N(CCN(C)C)C(=O)/C=C/c3cccs3)sc2c1,-4,-17,x,-1,32*,1,6
O=C(NCC[C@H]1CC[C@@H](NC(=O)C2CC2)[C@@H](CO)O1)c1ccc(F)cc1,x,x,x,x,x,-1,x
C[C@@H]1CN([C@@H](C)CO)C(=O)c2cc(NC(=O)Nc3ccc(F)cc3)ccc2O[C@H]1CN(C)C,x,x,x,x,x,3,x
NS(=O)(=O)c1ccc2nc(NC(=O)CS(=O)(=O)c3ccccc3)sc2c1,x,5,-1,x,-5,1,x
COc1ccc(CCNC(=O)c2nnn(CC(=O)Nc3ccc(C)cc3C)c2N)cc1OC,3,-3,0,-1,53*,-6,6
CC(C)CN(C(=O)COC(=O)c1ccc(Br)cc1)c1c(N)n(Cc2ccccc2)c(=O)[nH]c1=O,2,6,-3,12,51*,-7,-1
Cc1ccc(-c2nc3ccccc3c(=O)o2)cc1,0,1,3,0,-1,40,x
CC(=O)c1cccc(N(C(=O)CS(=O)CC(=O)Nc2ccc(F)cc2)C(C(=O)NC2CCCCC2)c2ccc(C)o2)c1 (centres undefined),0,3,-2,-4,-2,x,x
O=c1c(Cl)c(Nc2cccc(Cl)c2)cnn1-c1nc2ccccc2s1,1,1,-2,4,-23,x,x
O=C(COC(=O)c1ccc(S(=O)(=O)N2CCCCC2)cc1)Nc1ccccc1,1,16,1,x,21*,-2,2
COc1ccccc1N(C)S(=O)(=O)c1ccc(C(=O)OCC(=O)Nc2ccc(C(N)=O)cc2)cc1,0,2,2,x,66*,0,2
Cc1cccc(C)c1NC(=O)CNC(=O)c1cccc(S(=O)(=O)NCc2cccs2)c1,3,3,-2,-7,24*,4,-2
C[C@H](CO)N1C[C@H](C)[C@@H](CN(C)Cc2ccc(C(=O)O)cc2)OCCCC[C@H](C)Oc2ccc(NS(=O)(=O)c3ccc(Cl)cc3)cc2C1=O,x,x,x,x,x,1,x
O=S(=O)(N[C@@H]1CC[C@@H](CCn2cc(-c3ccc(F)cc3)nn2)O[C@H]1CO)c1ccccc1F,x,x,x,x,x,-4,x
CSc1cccc(NC(=O)NCc2cccc(CNC(=O)Nc3cccc(SC)c3)c2)c1,-1,-6,-5,-4,25*,5,5
COc1ccc(/C=N/NC(=O)c2ccc(COc3ccccc3Cl)o2)cc1,0,-8,-3,-2,28*,x,8
O=C(CSc1nnc(NC(=O)C2CC2)s1)Nc1cccc(F)c1,1,7,-2,-3,28*,1,-1
Cc1cccc(Nc2nc(N)c([N+](=O)[O-])c(NCCO)n2)c1,18,7,-2,x,0,6,x
O=C(CC(F)(F)F)N1C[C@@H]2[C@H](c3ccccc31)[C@@H](CO)N2C(=O)Cc1cccnc1,x,x,x,x,x,0,x
O=C(C[C@H]1CC[C@H](NC(=O)c2ccc3c(c2)OCO3)[C@H](CO)O1)NCc1ccc(Cl)cc1,x,x,x,x,x,14,x
CCC1CCCCN1CCCNC(=O)c1ccc2c(c1)NC(=O)CS2 (centres undefined),x,-7,0,x,0,-4,x
NC(=O)Nc1ccc(C(=O)OCC(=O)Nc2sccc2C(N)=O)cc1,1,2,2,-3,17*,-2,-7
SMILES,CDK5 p35 inh,Rtt109 HAT inh,SMARCA2 activ,Dyrk1A ADPGlo,dFosB act-1,esBAF inh,dFosB act-2
C[C@H]1CN([C@@H](C)CO)C(=O)c2cc(NC(=O)Nc3cccc4ccccc34)ccc2O[C@@H]1CN(C)Cc1ccc(-c2ccccc2)cc1,0,-27,0,x,38*,-1,1
Nc1ccc(S(=O)(=O)Nc2nccc(/C=C/c3ccc(Cl)cc3Cl)n2)cc1,-4,-2,-5,-8,40*,x,-4
CCOc1ccc(-c2c(C(=O)N/N=C/c3ccccc3)nnn2-c2nonc2N)cc1,0,-4,-3,-2,1,1,x
Cc1ccnc2nc(C(=O)Nc3ccc(S(=O)(=O)N4CCCC4)cc3)nn12,0,-2,-5,-1,0,x,x
COc1cccc(OCCNC(=O)Nc2cc(F)c(F)cc2Cl)c1,0,1,-3,-6,74*,-3,-1
CC(=O)c1ccc(N2CCN(C(=O)/C=C/c3ccc4ccccc4n3)CC2)cc1,0,-16,-1,0,40*,x,3
CCCN(CCC)CCNC(=O)c1cc2c(-c3ccc(Cl)cc3)nn(C)c2s1,24,34,0,18,-23,-8,x
CCN(C(=O)COC(=O)COc1ccc2c(c1)CCC2)c1c(N)n(Cc2ccccc2)c(=O)[nH]c1=O,0,0,-2,5,24*,7,-1
CN1/C(=C\C=C(/C#N)C(=O)Nc2ccc(Cl)cc2)C(C)(C)c2ccccc21,1,-5,5,-2,-4,x,x
N/C(=N\OC(=O)Cc1cccs1)c1cccc([N+](=O)[O-])c1,-3,-2,-2,2,-9,34,x
CCc1ccc(Nc2n[n+](-c3ccccc3)c(-c3ccc(SC)cc3)s2)cc1,-1,4,1,-3,31*,-2,0
NC(=O)c1ccc(NC(=O)COC(=O)c2ccc3c(c2)OCO3)cc1,0,3,1,x,24*,0,-2
CCOc1cc2[nH]c(=S)n(Cc3ccc(C)o3)c(=O)c2cc1OCC,0,-2,5,3,34*,8,3
COc1cccc(-c2cc(C(=O)Nc3cnn(Cc4ccccc4C)c3)no2)c1,-1,8,1,-4,43*,-3,1
COc1ccccc1CNC(=O)c1ccc(-c2ccccc2C(F)(F)F)o1,2,4,1,6,0,20,x
CC(/C=C1\SC(=O)N(CC(=O)Nc2cccc(O)c2)C1=O)=C\c1ccccc1,1,3,-2,4,24*,-86,3
CCOC(=O)c1c(C)[nH]c(C(=O)OCc2ccccc2F)c1C,1,-33,7,-6,2,38,x
C[C@H]1CN([C@@H](C)CO)C(=O)c2cc(C3=CCCC3)cnc2O[C@@H]1CN(C)C(=O)Cc1ccncc1,x,x,x,x,x,6,x
COc1ccc(OC)c(NC(=O)c2cc3sccc3n2C)c1,-1,9,0,5,-10,16,x
